Experimental data as given in the supplement of paper PMC10849652.
The full data set covers some 7,900 targets. This sample favours those with a hit. About 0.6% of all pairs of compound and target were hits.

What was measured:
Experiment in all cases: log2 fold change, soluble protein after heating vs DMSO (PISA); higher = thermal stabilisation; K562 cells, 10 uM, 30 min; active = over 0.2 and 3.5 SD of the protein, either way, in both replicates (recomputed)
IRAK-1-4 Inhibitor I = compound: C1COCCN1CCN2C3=CC=CC=C3N=C2NC(=O)C4=CC(=CC=C4)[N+](=O)[O-] [IRAK-1-4 Inhibitor I]
Outline: (§1)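 Aliquots of K562 cells (2×10^6 cells/mL) treated with 10 μM compound for 30 min were heated for 3 min over 48°C-58°C. After pooling and extraction in PBS with 0.5% NP-40 at 4°C, soluble protein from a 21,000xg, 90 min spin was quantified by TMTpro 16plex LC-MS/MS with channel sums equalised. Thermal stability is expressed against control samples, from duplicates, as a log2 fold change.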

ibrutinib = compound: C=CC(=O)N1CCC[C@@H](n2nc(-c3ccc(Oc4ccccc4)cc3)c3c(N)ncnc32)C1 [ibrutinib]
Outline: as §1

[1] = compound: CC(=O)c1cnc2ccc(-c3cc(Cl)c(O)c(Cl)c3)nc2c1N[C@H]1CC[C@H](CN(C)C)CC1
Outline: as §1

ralimetinib = compound: CC(C)(C)Cn1c(N)nc2ccc(-c3[nH]c(C(C)(C)C)nc3-c3ccc(F)cc3)nc21 [ralimetinib]
Outline: as §1

[2] = compound: CC(C)(O)CC(=O)NCCn1ccc2ncnc(Nc3ccc(Oc4cccc(C(F)(F)F)c4)c(Cl)c3)c21
Outline: as §1

[3] = compound: CC(C)C1=C2N=C(C=C(N2N=C1)NCC3=CC=CC=C3)NCCCCCCN
Outline: as §1

[4] = compound: CC(C)C[C@@H](C=O)NC(=O)[C@H](CC(C)C)NC(=O)[C@H](CC(C)C)NC(=O)OCc1ccccc1
Outline: as §1

pinometostat = compound: CC(C)N(C[C@H]1O[C@@H](n2cnc3c(N)ncnc32)[C@H](O)[C@@H]1O)[C@H]1C[C@@H](CCc2nc3cc(C(C)(C)C)ccc3[nH]2)C1 [pinometostat]
Outline: as §1

[5] = compound: CC1=C(C(CC(=O)N1)C2=CC=C(C=C2)C(F)(F)F)C(=O)NC3=C(C=C4C(=C3)C=NN4)F
Outline: as §1

[6] = compound: CC1=C(C2=C(C=C1)C(=O)C3=CC=CC=C3N2CCCN)C
Outline: as §1

[7] = compound: CC1=C(C=C(C=C1)NC(=O)C2=CC(=CC=C2)C(C)(C)C#N)NC3=CC4=C(C=C3)N=CN(C4=O)C
Outline: as §1

[8] = compound: CC1=C(C=C(C=C1)NC(=O)C2=CC(=CC=C2)N(C)C)NC(=O)C3=CC=C(C=C3)O
Outline: as §1

[9] = compound: CC1=CC=C(C=C1)SC2=C3C=C(SC3=CN=C2)C(=O)N
Outline: as §1

[10] = compound: CC1=NC(=CC=C1)C2=C(N=C(N2)C(C)(C)C)C3=CC4=NC=CN=C4C=C3
Outline: as §1

Nexturastat A = compound: CCCCN(Cc1ccc(C(=O)NO)cc1)C(=O)Nc1ccccc1 [Nexturastat A]
Outline: as §1

vemurafenib = compound: CCCS(=O)(=O)Nc1ccc(F)c(C(=O)c2c[nH]c3ncc(-c4ccc(Cl)cc4)cc23)c1F [vemurafenib]
Outline: as §1

[11] = compound: CCCS(=O)(=O)Nc1ccc(F)c(C(=O)c2c[nH]c3ncc(Cl)cc23)c1F
Outline: as §1

[12] = compound: CCCc1cc(C)[nH]c(=O)c1CNC(=O)c1cc(-c2ccnc(N3CCN(C)CC3)c2)cc2c1cnn2C(C)C
Outline: as §1

givinostat = compound: CCN(CC)Cc1ccc2cc(COC(=O)Nc3ccc(C(=O)NO)cc3)ccc2c1 [givinostat]
Outline: as §1

barasertib = compound: CCN(CCCOc1ccc2c(Nc3cc(CC(=O)Nc4cccc(F)c4)[nH]n3)ncnc2c1)CCOP(=O)(O)O [barasertib]
Outline: as §1

Measured: log2 fold change

CTNNB1 (UniProt P35222)
UniProt P35222, sequence (P35222 whole entry, looked up): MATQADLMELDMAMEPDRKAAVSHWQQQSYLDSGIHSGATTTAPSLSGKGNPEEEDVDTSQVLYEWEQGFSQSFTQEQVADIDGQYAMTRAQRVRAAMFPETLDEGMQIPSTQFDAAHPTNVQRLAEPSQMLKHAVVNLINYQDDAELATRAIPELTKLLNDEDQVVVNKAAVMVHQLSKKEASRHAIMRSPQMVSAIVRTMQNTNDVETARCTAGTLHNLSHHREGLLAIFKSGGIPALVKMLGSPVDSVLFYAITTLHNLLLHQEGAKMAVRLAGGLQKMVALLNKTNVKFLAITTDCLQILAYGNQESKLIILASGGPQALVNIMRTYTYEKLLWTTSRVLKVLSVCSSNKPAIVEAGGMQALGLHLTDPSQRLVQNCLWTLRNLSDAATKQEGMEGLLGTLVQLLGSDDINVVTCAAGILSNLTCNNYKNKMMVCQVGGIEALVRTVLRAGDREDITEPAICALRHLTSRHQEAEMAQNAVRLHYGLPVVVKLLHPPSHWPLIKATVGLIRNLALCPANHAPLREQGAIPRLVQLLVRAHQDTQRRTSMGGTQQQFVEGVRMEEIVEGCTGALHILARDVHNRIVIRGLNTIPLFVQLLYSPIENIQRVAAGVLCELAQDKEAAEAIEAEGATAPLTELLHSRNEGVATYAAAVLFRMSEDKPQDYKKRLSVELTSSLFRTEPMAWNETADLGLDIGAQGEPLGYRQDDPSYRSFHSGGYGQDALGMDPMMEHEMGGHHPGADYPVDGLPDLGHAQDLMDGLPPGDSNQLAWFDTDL
inactive: IRAK-1-4 Inhibitor I -0.028 | ibrutinib -0.116 | [1] 0.263 | ralimetinib -0.045 | [2] -0.056 | [3] -0.007 | [4] 0.081 | pinometostat -0.021 | [5] -0.057 | [6] 0.003 | [7] -0.118 | [8] -0.018 | [9] 0.09 | [10] -0.028 | Nexturastat A 0.172 | vemurafenib -0.22 | [11] -0.002 | [12] -0.134 | givinostat 0.129 | barasertib 0.04

EIF3J isoform 2 (UniProt O75822)
UniProt O75822, sequence (O75822 whole entry, looked up): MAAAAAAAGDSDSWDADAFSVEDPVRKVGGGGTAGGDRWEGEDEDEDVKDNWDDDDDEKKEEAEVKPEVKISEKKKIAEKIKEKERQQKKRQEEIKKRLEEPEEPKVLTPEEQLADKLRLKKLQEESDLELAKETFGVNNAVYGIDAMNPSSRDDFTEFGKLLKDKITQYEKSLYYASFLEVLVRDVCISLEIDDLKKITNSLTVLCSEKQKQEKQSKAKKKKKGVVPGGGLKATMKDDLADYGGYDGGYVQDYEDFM
inactive: IRAK-1-4 Inhibitor I 0.052 | ibrutinib 0.014 | [1] -0.071 | [2] -0.05 | [3] 0.036 | pinometostat -0.018 | [5] 0.046 | [6] 0.107 | [7] -0.1 | [9] 0.032 | [10] -0.02 | Nexturastat A 0.048 | vemurafenib -0.17 | [11] -0.062 | [12] -0.613 | givinostat -0.129 | barasertib -0.071

CYP51A1 (UniProt Q16850)
inactive: IRAK-1-4 Inhibitor I -0.129 | ibrutinib 0.039 | [1] -0.028 | ralimetinib 0.064 | [2] 0.245 | [4] 0.07 | pinometostat 0.045 | [5] -0.013 | [6] -0.006 | [7] 0.063 | [8] -0.036 | [9] -0.098 | [10] -0.133 | Nexturastat A 0.024 | vemurafenib 0.029 | [11] -0.015 | [12] 0.07 | givinostat 0.007 | barasertib 0.01
active: [3] 0.782

EIF4E isoform 2 (UniProt P06730)
UniProt P06730, sequence (P06730 whole entry, looked up): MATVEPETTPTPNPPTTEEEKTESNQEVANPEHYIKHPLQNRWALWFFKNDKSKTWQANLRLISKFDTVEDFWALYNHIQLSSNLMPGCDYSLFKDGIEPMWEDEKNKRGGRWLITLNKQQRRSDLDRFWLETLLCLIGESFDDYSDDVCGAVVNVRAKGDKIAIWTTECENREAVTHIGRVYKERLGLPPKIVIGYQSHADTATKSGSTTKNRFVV
inactive: IRAK-1-4 Inhibitor I 0.066 | ibrutinib 0.089 | [1] 0.308 | ralimetinib -0.071 | [2] -0.016 | [3] 0.114 | [4] 0.012 | pinometostat -0.057 | [5] -0.024 | [6] 0.027 | [7] 0.044 | [8] -0.035 | [9] 0.008 | [10] 0.02 | Nexturastat A -0.078 | vemurafenib 0.078 | [11] 0.109 | [12] -0.086 | givinostat 0.012 | barasertib -0.07

DNAJC1 (UniProt Q96KC8)
active: [3] -0.462
inactive: IRAK-1-4 Inhibitor I 0.017 | ibrutinib 0.02 | [1] -0.026 | ralimetinib -0.081 | [2] -0.117 | [4] 0.025 | pinometostat -0.037 | [5] -0.012 | [6] 0.019 | [7] 0.027 | [8] 0 | [9] 0.014 | [10] 0.049 | Nexturastat A -0.079 | vemurafenib -0.007 | [11] 0.037 | [12] -0.13 | givinostat -0.013 | barasertib 0.047

DYNC1I2 isoform 2 (UniProt Q13409)
UniProt Q13409, sequence (Q13409 whole entry, looked up): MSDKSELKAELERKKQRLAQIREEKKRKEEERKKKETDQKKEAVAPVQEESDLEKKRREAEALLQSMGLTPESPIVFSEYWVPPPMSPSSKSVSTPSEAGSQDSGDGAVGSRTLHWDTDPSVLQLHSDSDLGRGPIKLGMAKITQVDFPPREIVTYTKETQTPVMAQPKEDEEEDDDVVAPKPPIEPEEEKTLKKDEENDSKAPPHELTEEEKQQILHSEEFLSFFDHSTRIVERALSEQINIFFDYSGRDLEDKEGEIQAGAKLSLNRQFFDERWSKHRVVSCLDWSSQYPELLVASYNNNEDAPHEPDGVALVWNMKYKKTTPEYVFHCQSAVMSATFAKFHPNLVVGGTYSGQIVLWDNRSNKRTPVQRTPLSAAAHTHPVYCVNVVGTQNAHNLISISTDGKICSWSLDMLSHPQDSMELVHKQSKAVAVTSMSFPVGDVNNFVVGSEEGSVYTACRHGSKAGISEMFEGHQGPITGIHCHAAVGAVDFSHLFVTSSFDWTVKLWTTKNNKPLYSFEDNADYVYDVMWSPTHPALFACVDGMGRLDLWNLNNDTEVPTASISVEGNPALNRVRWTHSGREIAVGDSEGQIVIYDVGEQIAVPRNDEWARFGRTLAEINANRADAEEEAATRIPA
inactive: IRAK-1-4 Inhibitor I 0.012 | ibrutinib 0.126 | [1] 0.106 | ralimetinib 0.055 | [2] -0.133 | [3] -0.105 | [4] 0.154 | pinometostat 0.023 | [6] -0.05 | [7] 0.006 | [8] -0.054 | [9] -0.179 | [10] 0.061 | Nexturastat A 0.047 | [11] 0.018 | [12] 0.271 | givinostat 0.044 | barasertib 0.015

DHCR7 (UniProt Q9UBM7)
inactive: IRAK-1-4 Inhibitor I -0.045 | ibrutinib -0.091 | [1] -0.085 | ralimetinib 0.056 | [2] 0.067 | [3] -0.021 | [4] 0.011 | pinometostat 0.199 | [5] 0.037 | [6] 0.15 | [7] -0.037 | [8] -0.028 | [9] -0.055 | [10] 0.023 | Nexturastat A 0.104 | vemurafenib 0.011 | [11] 0.039 | [12] 0.139 | barasertib 0.204
active: givinostat 0.808

FAM118A (UniProt Q9NWS6)
UniProt Q9NWS6, sequence (Q9NWS6 whole entry, looked up): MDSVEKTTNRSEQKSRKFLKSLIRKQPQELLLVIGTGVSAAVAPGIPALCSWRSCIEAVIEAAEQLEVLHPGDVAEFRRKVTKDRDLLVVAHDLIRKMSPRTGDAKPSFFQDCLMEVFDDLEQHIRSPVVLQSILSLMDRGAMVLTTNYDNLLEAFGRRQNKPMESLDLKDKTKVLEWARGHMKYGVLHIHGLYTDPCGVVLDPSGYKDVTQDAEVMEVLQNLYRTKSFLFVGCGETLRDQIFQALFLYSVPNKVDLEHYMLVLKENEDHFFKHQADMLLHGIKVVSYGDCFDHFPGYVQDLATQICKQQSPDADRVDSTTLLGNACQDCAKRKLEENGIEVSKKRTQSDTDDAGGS
inactive: IRAK-1-4 Inhibitor I -0.009 | ibrutinib 0.045 | [1] -0.212 | ralimetinib -0.21 | [2] -0.207 | [4] -0.125 | pinometostat -0.054 | [5] -0.006 | [6] 0.014 | [7] 0.057 | [8] 0.086 | [9] 0.101 | [10] -0.163 | Nexturastat A -0.031 | vemurafenib 0.182 | [11] 0.114 | [12] -0.016 | barasertib 0.112

FAM241A (UniProt Q8N8J7)
active: [7] 0.536
inactive: IRAK-1-4 Inhibitor I 0.011 | ibrutinib -0.094 | [1] 0.063 | ralimetinib -0.019 | [3] -0.008 | [4] 0.004 | pinometostat -0.029 | [5] 0.059 | [6] -0.008 | [8] -0.012 | [9] -0.031 | [10] -0.028 | vemurafenib -0.083 | [11] 0.015 | [12] -0.009 | givinostat -0.037 | barasertib 0.06

CUTA isoform 2 (UniProt O60888)
UniProt O60888, sequence (O60888 whole entry, looked up): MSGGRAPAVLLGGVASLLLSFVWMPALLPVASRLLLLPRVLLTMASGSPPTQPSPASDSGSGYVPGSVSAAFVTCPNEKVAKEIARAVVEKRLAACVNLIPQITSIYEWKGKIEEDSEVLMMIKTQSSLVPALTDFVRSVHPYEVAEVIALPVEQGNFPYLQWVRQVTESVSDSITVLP
inactive: IRAK-1-4 Inhibitor I 0.074 | ibrutinib -0.018 | [1] 0.085 | ralimetinib -0.046 | [2] -0.104 | [3] 0.038 | [4] -0.09 | pinometostat -0.009 | [5] 0.005 | [6] 0.15 | [7] -0.121 | [8] -0.011 | [9] 0.013 | [10] 0.044 | Nexturastat A 0.169 | vemurafenib 0 | [11] 0.044 | [12] 0.16 | givinostat -0.044 | barasertib 0.015

EZH2 isoform 2 (UniProt Q15910)
UniProt Q15910, sequence (Q15910 whole entry, looked up): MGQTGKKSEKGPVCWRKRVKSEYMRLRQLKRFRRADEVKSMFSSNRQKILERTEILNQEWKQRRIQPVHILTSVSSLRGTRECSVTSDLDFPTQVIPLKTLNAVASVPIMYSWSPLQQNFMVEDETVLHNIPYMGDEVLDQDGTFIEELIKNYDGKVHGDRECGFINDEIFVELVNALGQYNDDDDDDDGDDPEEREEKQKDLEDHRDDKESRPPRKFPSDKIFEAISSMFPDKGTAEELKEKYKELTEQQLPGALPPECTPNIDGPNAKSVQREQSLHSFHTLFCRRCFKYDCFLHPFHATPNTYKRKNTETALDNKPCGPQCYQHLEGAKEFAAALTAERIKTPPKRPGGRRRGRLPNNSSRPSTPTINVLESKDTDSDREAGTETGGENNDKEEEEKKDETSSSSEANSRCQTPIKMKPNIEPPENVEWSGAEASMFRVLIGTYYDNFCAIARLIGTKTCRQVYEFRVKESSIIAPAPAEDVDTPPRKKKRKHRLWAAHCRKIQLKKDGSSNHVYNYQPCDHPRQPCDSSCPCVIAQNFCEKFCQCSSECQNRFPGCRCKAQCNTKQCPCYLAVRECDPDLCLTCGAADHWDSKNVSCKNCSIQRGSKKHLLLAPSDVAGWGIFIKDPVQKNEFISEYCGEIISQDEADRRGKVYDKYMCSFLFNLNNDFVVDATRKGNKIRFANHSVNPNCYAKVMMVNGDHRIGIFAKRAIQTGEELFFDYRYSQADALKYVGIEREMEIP
inactive: IRAK-1-4 Inhibitor I -0.247 | ibrutinib -0.114 | [1] 0.115 | [2] -0.041 | [3] -0.239 | pinometostat 0.068 | [6] -0.11 | [7] 0.063 | [9] 0.127 | [10] 0.149 | Nexturastat A -0.173 | vemurafenib 0.377 | [11] 0 | givinostat 0.097 | barasertib 0.045
active: [12] 0.949

ELMO1 (UniProt Q92556)
UniProt Q92556, sequence (Q92556 whole entry, looked up): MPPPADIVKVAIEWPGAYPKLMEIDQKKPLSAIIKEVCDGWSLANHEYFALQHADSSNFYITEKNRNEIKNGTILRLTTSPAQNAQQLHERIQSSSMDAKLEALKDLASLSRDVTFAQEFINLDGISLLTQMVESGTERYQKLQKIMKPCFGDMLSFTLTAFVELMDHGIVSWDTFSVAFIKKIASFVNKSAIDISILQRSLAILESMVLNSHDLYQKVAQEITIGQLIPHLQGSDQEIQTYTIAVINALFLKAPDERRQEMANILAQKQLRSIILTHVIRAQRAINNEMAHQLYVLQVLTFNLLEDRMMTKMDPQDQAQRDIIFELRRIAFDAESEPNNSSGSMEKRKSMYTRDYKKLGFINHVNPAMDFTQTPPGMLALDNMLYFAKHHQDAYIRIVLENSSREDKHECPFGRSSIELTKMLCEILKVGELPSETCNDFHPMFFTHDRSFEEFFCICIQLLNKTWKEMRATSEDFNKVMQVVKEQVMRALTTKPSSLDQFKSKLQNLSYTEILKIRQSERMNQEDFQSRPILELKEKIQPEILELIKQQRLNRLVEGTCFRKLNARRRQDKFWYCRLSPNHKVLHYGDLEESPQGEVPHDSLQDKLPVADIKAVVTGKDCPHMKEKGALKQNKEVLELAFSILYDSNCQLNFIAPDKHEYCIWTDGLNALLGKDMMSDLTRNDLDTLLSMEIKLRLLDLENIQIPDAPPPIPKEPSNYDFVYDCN
active: [4] 0.761
inactive: IRAK-1-4 Inhibitor I -0.022 | ibrutinib -0.176 | ralimetinib 0.069 | [2] -0.091 | [3] -0.094 | pinometostat -0.161 | [5] 0.037 | [7] -0.075 | [8] -0.005 | [10] -0.074 | Nexturastat A -0.101 | vemurafenib -0.172 | [12] 0.218 | givinostat -0.043 | barasertib -0.105

FAM50A (UniProt Q14320)
inactive: IRAK-1-4 Inhibitor I -0.014 | ibrutinib -0.011 | [1] -0.01 | ralimetinib -0.029 | [2] -0.027 | [3] 0 | [4] 0.043 | pinometostat -0.016 | [5] -0.026 | [6] 0.053 | [7] 0.041 | [8] -0.059 | [9] 0.019 | [10] 0.057 | Nexturastat A -0.069 | vemurafenib 0.049 | [11] 0.035 | [12] 0.014 | givinostat 0.102 | barasertib 0.026

DNM2 isoform 4 (UniProt P50570)
inactive: IRAK-1-4 Inhibitor I 0.019 | ibrutinib -0.074 | ralimetinib 0.005 | [2] -0.101 | [3] -0.047 | [4] -0.04 | pinometostat -0.063 | [5] 0.007 | [7] 0.062 | [8] -0.001 | [10] 0.23 | Nexturastat A 0.089 | [12] -0.032 | givinostat 0.159 | barasertib 0.013

DAXX (UniProt Q9UER7)
UniProt Q9UER7, sequence (Q9UER7 whole entry, looked up): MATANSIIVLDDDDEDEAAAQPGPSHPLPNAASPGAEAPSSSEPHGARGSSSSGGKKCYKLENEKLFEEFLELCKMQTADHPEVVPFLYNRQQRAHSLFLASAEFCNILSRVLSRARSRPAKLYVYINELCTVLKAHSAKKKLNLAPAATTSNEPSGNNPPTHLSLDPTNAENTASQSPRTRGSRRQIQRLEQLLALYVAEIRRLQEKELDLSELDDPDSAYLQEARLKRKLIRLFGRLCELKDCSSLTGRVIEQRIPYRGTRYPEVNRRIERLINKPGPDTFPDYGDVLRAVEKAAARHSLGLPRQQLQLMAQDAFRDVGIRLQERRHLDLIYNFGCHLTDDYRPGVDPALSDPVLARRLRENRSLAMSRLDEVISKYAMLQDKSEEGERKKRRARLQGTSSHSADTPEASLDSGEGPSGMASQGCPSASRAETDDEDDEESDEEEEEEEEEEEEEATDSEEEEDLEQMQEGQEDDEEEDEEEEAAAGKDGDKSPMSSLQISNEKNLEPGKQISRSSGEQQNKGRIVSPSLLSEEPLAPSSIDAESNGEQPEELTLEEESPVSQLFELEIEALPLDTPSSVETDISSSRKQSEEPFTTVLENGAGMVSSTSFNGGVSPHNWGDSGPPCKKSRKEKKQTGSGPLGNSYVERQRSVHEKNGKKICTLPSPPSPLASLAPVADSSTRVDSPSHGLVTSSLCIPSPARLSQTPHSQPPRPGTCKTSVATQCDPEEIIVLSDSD
inactive: IRAK-1-4 Inhibitor I 0.13 | ibrutinib 0.091 | [1] 0.008 | ralimetinib 0.218 | [3] 0.243 | [4] 0.088 | pinometostat -0.049 | [5] 0.078 | [6] 0.078 | [7] 0.019 | [8] -0.02 | [9] 0.031 | [10] -0.165 | vemurafenib -0.058 | [11] 0.031 | givinostat 0.352 | barasertib -0.025

CTU1 (UniProt Q7Z7A3)
UniProt Q7Z7A3, sequence (Q7Z7A3 whole entry, looked up): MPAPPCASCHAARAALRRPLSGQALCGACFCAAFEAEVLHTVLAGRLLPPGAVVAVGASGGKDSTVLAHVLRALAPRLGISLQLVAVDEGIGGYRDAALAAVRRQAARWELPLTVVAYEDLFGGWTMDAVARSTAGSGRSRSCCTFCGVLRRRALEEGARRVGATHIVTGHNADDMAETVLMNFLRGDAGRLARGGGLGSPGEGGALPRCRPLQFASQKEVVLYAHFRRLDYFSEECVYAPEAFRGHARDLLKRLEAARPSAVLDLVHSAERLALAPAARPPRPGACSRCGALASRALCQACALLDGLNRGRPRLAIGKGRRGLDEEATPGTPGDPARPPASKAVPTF
inactive: IRAK-1-4 Inhibitor I 0.026 | ibrutinib 0.041 | [1] 0.02 | ralimetinib 0.005 | [2] -0.054 | [3] -0.052 | [4] -0.041 | pinometostat 0.007 | [5] 0.007 | [6] -0.021 | [7] 0.011 | [8] -0.023 | [9] 0.061 | [10] 0.059 | Nexturastat A -0.022 | vemurafenib 0.065 | [11] 0.034 | [12] -0.035 | givinostat 0.043 | barasertib 0
